Hit rate of the full screen: of about 350,000 compounds, about 5,500 (1.6%) were called active.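 How the source made its calls: active means significant combined selectivity score with lowered wild-type GFP, culture density cut under 30%, mutant RFP and density less affected; inactive means any of these conditions unmet.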 For the sample, actives were picked, then their nearest neighbours and some compounds at random.

The nature of this experiment: GFP drop in mixed WT/humanized-ribosome E. coli culture – GFP/RFP fluorescence, OD600, single point, bacterial rRNA inhibitor project, primary screen (AID 720706). Conditions: E. coli WT GFP vs humanized-ribosome RFP mutants, 24 h; GFP signal change (wild-type ribosome): stronger effect = lower value, DMSO median 0, no signal -100; OD600 change: measured here: OD600 growth, DMSO median 0, no signal -100; RFP signal change: measured here: RFP humanized mutant strains, DMSO median 0, no signal -100, concentration not given here.
As for `CO[C@@H]1CN(C)C(=O)c2cc(NS(=O)(=O)c3ccc(C)cc3)ccc2OC[C@H](C)N(Cc2nccs2)C[C@@H]1C`, the GFP signal change (wild-type ribosome) is -2.96% (inactive), the OD600 change was -14.7% and the RFP signal change was 7.3%.
In the case of `O=C1Oc2ccccc2C(=O)/C1=C/c1ccccc1O`, the GFP signal change (wild-type ribosome) was -24% (active), the OD600 change is -16.1% and the RFP signal change was found to be -3.67%.
In the case of `Cc1nn(C(C)(C)C)c(OC(=O)CC(C)C)c1S(=O)(=O)c1ccccc1`, the GFP signal change (wild-type ribosome) was -21.5% (active), the OD600 change was -14.2% and the RFP signal change is -1.55%.
For the compound `COc1ccc(S(=O)(=O)NC(C)C(=O)NCc2ccncc2)cc1Cl` (stereo not drawn), the GFP signal change (wild-type ribosome) is 2.54% (inactive), the OD600 change was 0.925% and the RFP signal change was -2.25%.
On to `COc1cccc(N2C(=O)CN(Cc3ccccc3)C2=S)c1`, for which the GFP signal change (wild-type ribosome) is -8.56% (inactive), the OD600 change was -0.07% and the RFP signal change was 3.96%.
The like results for `O=C(NC1CCCC1)[C@H]1[C@H](CO)[C@H]2Cn3c(cccc3=O)[C@H]2N1C(=O)NC1CCCC1` were, in that order, 6.01% (inactive), 13.7% and -2.22%.
Regarding `N#C[C@H]1[C@@H](c2ccc(C#CC3CCCC3)cc2)[C@H](CO)N1C(=O)Nc1ccc(F)cc1`, the GFP signal change (wild-type ribosome) was -20.3% (inactive), the OD600 change stood at -36.1% and the RFP signal change is 20.2%.
In the case of `Nc1nonc1-n1nnc(C(=O)N/N=C/c2ccc(Cl)cc2)c1-c1ccc2c(c1)OCO2`, the GFP signal change (wild-type ribosome) is 0.08% (inactive), the OD600 change was 0.681% and the RFP signal change is -3.98%.
For `COc1cccc(NC(=O)Nc2ccc3c(c2)OC[C@@H](C)NC[C@@H](C)[C@H](OC)CN(C)C3=O)c1`, in that order: 0.255% (inactive), 0.1% and 2.58%.
In the case of `Cc1ccc(C(=O)OCC(=O)N2CC(C)CC(C)C2)cc1S(=O)(=O)N1CCCCC1` (stereo not drawn), the GFP signal change (wild-type ribosome) is -26.5% (inactive), the OD600 change is -33.2% and the RFP signal change was -6.95%.
In the case of `O=S1(=O)CCOC[C@H](Cc2ccccc2)N1Cc1ccccc1Br`, the GFP signal change (wild-type ribosome) is -13.5% (inactive), the OD600 change was found to be -12.2% and the RFP signal change was -2.23%.
The like results for `O=C(NCCCN1CCN(c2ccc(F)cc2)CC1)Nc1ccc([N+](=O)[O-])cc1` were, in that order, -23.1% (active), -16.1% and 9.67%.
Turning to `COc1ccc(CCNc2cc(N3CCN(C(=O)c4ccccc4OC)CC3)ccc2[N+](=O)[O-])cc1OC`, the GFP signal change (wild-type ribosome) was 2.05% (inactive), the OD600 change is -0.295% and the RFP signal change turned out to be 6.64%.
`COCCNC(=O)C[C@@H]1C[C@@H]2c3cc(NS(=O)(=O)c4ccccc4)ccc3O[C@@H]2[C@H](CO)O1`: the GFP signal change (wild-type ribosome) was 1.27% (inactive), the OD600 change was 4% and the RFP signal change was -0.545%.
For `CN(C(=O)CN(CCO)CC(=O)N(C)C(C)(C)Cc1ccccc1)C(C)(C)Cc1ccccc1`, in that order: -31.9% (inactive), -35.7% and -7.29%.
For `O=[N+]([O-])c1cc(C(F)(F)F)ccc1NCCc1ccncc1`, the GFP signal change (wild-type ribosome) was 1.68% (inactive), the OD600 change is 6.66% and the RFP signal change is -1.21%.
For the compound `C[C@H](CO)N1C[C@H](C)[C@H](CN(C)S(=O)(=O)c2cccs2)Oc2c(NS(=O)(=O)c3ccc(Cl)cc3)cccc2C1=O`, the GFP signal change (wild-type ribosome) is -5.17% (inactive), the OD600 change turned out to be -6.49% and the RFP signal change is 3.43%.
The like results for `O=C(Nc1ccccc1)N1C[C@H]2[C@@H](c3ccccc31)[C@H](CO)N2Cc1ccc(F)cc1` were, in that order, -4.61% (inactive), -3.58% and 0.773%.
Regarding `NC(=O)c1ccc(NC(=O)COC(=O)c2c3c(nc4ccccc24)/C(=C\c2ccc4c(c2)OCO4)CCC3)cc1`, the GFP signal change (wild-type ribosome) was 55.8% (inactive), the OD600 change came to -19.8% and the RFP signal change was 1.2%.
As to `COc1ccc(NC(=O)N(C)C[C@H]2OCCCC[C@H](C)Oc3ccc(NC(=O)NC4CCCCC4)cc3C(=O)N([C@@H](C)CO)C[C@@H]2C)cc1`, the GFP signal change (wild-type ribosome) is 1.21% (inactive), the OD600 change amounted to 2.03% and the RFP signal change was 2.63%.
For `C[C@H](CO)N1C[C@H](C)[C@H](CN(C)C(=O)C2CC2)OCc2ccccc2-c2ccccc2C1=O`, in that order: 3.14% (inactive), 2.12% and -2.73%.
The like results for `COc1ccc2c3c(n(C)c2c1)[C@@H](CO)N(C(=O)C1CC1)CC31CN(C(=O)C2CCOCC2)C1` were, in that order, -0.396% (inactive), 5.66% and -5.33%.
For `CC(=O)N(C)C[C@@H]1Oc2cc(-c3cccnc3)ccc2S(=O)(=O)N([C@@H](C)CO)C[C@H]1C`, the GFP signal change (wild-type ribosome) is 0.257% (inactive), the OD600 change stood at -3.4% and the RFP signal change was -4.17%.
The like results for `COc1cccc(C(=O)NNC(=O)/C=C/c2ccccc2)c1` were, in that order, 6.18% (inactive), 10.2% and 3%.
Consider `Cc1ccccc1NC(=S)NC(=O)Cc1ccc(Cl)cc1`, for which the GFP signal change (wild-type ribosome) was -31.6% (active), the OD600 change came to -2.94% and the RFP signal change worked out at 1.01%.
Take `O=C(COC(=O)c1ccc(Br)o1)NC12CC3CC(CC(C3)C1)C2`: the GFP signal change (wild-type ribosome) is -10.7% (inactive), the OD600 change is -7.12% and the RFP signal change was found to be 2.74%.
For `CC(C)(C)OC(=O)N1CCC(NC(=O)c2[nH]cnc2C(=O)N[C@@H](Cc2ccccc2)C(=O)OCc2ccccc2)CC1`, in that order: 12.4% (inactive), -1.46% and 0.755%.
For `O=C(C[C@H]1C=C[C@H](NC(=O)CC2CC2)[C@@H](CO)O1)NCc1ccccc1`, the GFP signal change (wild-type ribosome) was -2.86% (inactive), the OD600 change was -1.4% and the RFP signal change turned out to be 0.749%.
For `Cc1ccc(F)c(NC(=O)CCOc2ccccc2C)c1`, in that order: -19.4% (active), -1.12% and 1.17%.
The like results for `Cc1onc(-c2ccccc2Cl)c1C(=O)OCc1nnc(-c2ccccc2)o1` were, in that order, -1.78% (inactive), -40.3% and -4.01%.
For `O=C(C1CC1)N1CCCCN2[C@H](CO)[C@H](c3ccc(-c4cccc(F)c4)cc3)[C@H]2C1`, in that order: -6.45% (inactive), -8.76% and 3.12%.

(Values after PubChem BioAssay AID720706 (Broad Institute, 2013).)
